The values that follow come from PubChem BioAssay (EPA / NIEHS).

Inconclusive results are not listed. The source made the active and inactive calls. How the source made its calls: active means hit-call score of the fitted dose curve at least 0.9, where 1 is the maximum; inconclusive means response in the unintended direction; inactive means score below 0.9.

This experiment can be described thus: STM_H9_NormalizedViability: Cytotoxicity Assessment at 120 hours in the Stemina devTOX quickPredict H9 human embryonic stem cell (hESC)-based Assay (AID 2283784). As for the experimental part: STM_H9_viability utilizes undifferentiated H9 cells to measure cell viability.STM_H9_NormalizedViability is a component calculated in the STM_H9_viability assay. It measures cell viability using background corrected relative fluorescence units (RFU) value from the CellTiterFluor Assay normalized to the value of the 0.1% DMSO neutral control treatment (by 96-well plate)Data from the assay component STM_H9_Viability was analyzed at the assay endpoint STM_H9_Viability_Norm in the positive analysis fitting direction relative to DMSO as the negative control and baseline of activity. Using a type of viability reporter, loss-of-signal activity can be used to understand viability.
H9 hESCs maintained in a pluripotent state were exposed to test compound for 72h with chemical replenishment with media replacement every 24h. Cell-conditioned media from the final 24-h treatment period was collected for analysis of the targeted biomarker, and cell viability of the corresponding cell layer was assessed. The chemical library was tested in blinded fashion. Each test plate included 1uM Methotrexate (MTX; Selleck Chemicals, Houston, Texas) as a positive reference, 5 nM MTX as a negative reference, 0.1% DMSO as the neutral (vehicle) control, and sample-level media blanks.H9 cell-conditioned media from the final 24-h treatment period was collected for analysis of the targeted biomarker and cell viability was measured from the corresponding cell layer. Cell viability was measured using the CellTiter-Fluor assay (Promega, Madison, Wisconsin) based on proteolytic cleavage of a substrate to fluorescent signal proportional to the number of living cells. The cell viability Relative Fluorescence Unit (RFU) was background corrected and normalized to mean RFU of the neutral control (0.1% DMSO). The collected H9-cell-conditioned media samples were processed for targeted biomarker analysis as described (Palmer et al., 2013). Briefly, spent media samples were deproteinized (40% acetonitrile) and processed for UPLC-HRMS. Data acquisition was performed using 4 separate UPLC-HRMS systems, consisting of an Agilent 1290 Infinity LC system (Agilent Technologies) interfaced with an Agilent high-resolution mass spectrometer (models G6520A, G6520B, G6530A, and G6224A). A Waters Acquity UPLC BEH Amide column (2.1mm x 50mm, 1.7lm particle size; Waters, Milford, Massachusetts) maintained at 40C was applied for separation of metabolites using a 6.5min solvent gradient with 0.1% formic acid in water and 0.1% formic acid in acetonitrile (1.0ml/min flow rate). Data were acquired using MassHunter Acquisition software (version B 04.00, Agilent Technologies). The extracted ion chromatogram (EIC) areas for ORN, CYSS, and their respective spike-in C13-standards were determined using the Agilent MassHunter Quantitative Analysis software, version B.05.00 or newer (Agilent Technologies), and data were normalized as described in Palmer et al. (2017).
Regarding `CC(C)C1(C)N=C(c2ncccc2C(=O)O)NC1=O` (stereo unspecified), the result was inactive.

Turning to `Clc1cccc(C(Cl)(Cl)Cl)n1`, the result was inactive.

As for `CC(C)(C)C(=O)C(Oc1ccc(Cl)cc1)n1cncn1` (stereo unspecified), the result was inactive.

Take `CCCN(CC)CC1COC2(CCC(C(C)(C)C)CC2)O1` (stereo unspecified): the outcome was inactive.

As for `CCOc1nc(C(Cl)(Cl)Cl)ns1`, the result was inactive.

Take `CCOP(=S)(OCC)Oc1nc(Cl)n(C(C)C)n1`: the outcome was inactive.

With `CCCCC(O)(Cn1cncn1)c1ccc(Cl)cc1Cl` (stereo unspecified), the AC50 is 78.3 µM (active).

For `CC1(C)CCC(=Cc2ccc(Cl)cc2)C1(O)Cn1cncn1` (stereo unspecified), the result was inactive.

Take `CCN(CC)C(=O)C(C)Oc1cccc2ccccc12` (stereo unspecified): the outcome was inactive.

Consider `O=C1C2CC=CCC2C(=O)N1SC(Cl)(Cl)Cl` (stereo unspecified), for which the outcome was inactive.

In the case of `CS(=O)(=O)c1cc(C(F)(F)F)ccc1C(=O)c1cnoc1C1CC1`, the outcome was inactive.

Take `COc1ccc(-c2ccccc2)cc1NNC(=O)OC(C)C`: the AC50 is 45.6 µM (active).

Consider `COCc1cnc(C2=NC(C)(C(C)C)C(=O)N2)c(C(=O)O)c1` (stereo unspecified), for which the outcome was inactive.

For `N#CN=C1SCCN1Cc1ccc(Cl)nc1`, the result was inactive.

For `CC(C)Nc1nc(Cl)nc(NC(C)C)n1`, the result was inactive.

Regarding `N#Cc1c[nH]cc1-c1cccc2c1OC(F)(F)O2`, the AC50 was 76.4 µM (active).

`Cc1cc(C)nc(Nc2ccccc2)n1`: the result was inactive.

`CS(=O)(=O)c1ccc(C(=O)C2C(=O)CCCC2=O)c([N+](=O)[O-])c1`: the outcome was inactive.

As to `CO/N=C(/C1=NOCCO1)c1ccccc1Oc1ncnc(Oc2ccccc2Cl)c1F`, the AC50 is 35.2 µM (active).

In the case of `CC1(C)CON(Cc2ccccc2Cl)C1=O`, the outcome was inactive.

Regarding `CCCCC(C#N)(Cn1cncn1)c1ccc(Cl)cc1` (stereo unspecified), the concentration at half-maximal activity (AC50) is 56 µM (active).

Consider `CCNP(=S)(OC)O/C(C)=C/C(=O)OC(C)C` (stereo unspecified), for which the outcome was inactive.

For the compound `COc1cc(OC)nc(NC(=O)NS(=O)(=O)c2ncccc2OCC(F)(F)F)n1`, the outcome was inactive.

For `CCNC(=O)NC(=O)C(C#N)=NOC`, the outcome was inactive.

On to `O=C(Nc1ccccc1-c1ccc(Cl)cc1)c1cccnc1Cl`, for which the outcome was inactive.

As for `Cn1c(-c2ccccc2)cc(-c2ccccc2)[n+]1C`, the AC50 is 31.1 µM (active).
